System: Vero E6 infected with SARS-CoV-2
Assay: inhibition of SARS-CoV-2 cytopathic effect; higher = more antiviral protection, active = above 15
Conditions: 48 h

Measured: inhibition of SARS-CoV-2 cytopathic effect

OC(CCCN1CCCCC1)(c1ccccc1)c1ccccc1 [diphenidol]
inactive: 1 nM -5.55% | 8.33 nM -3.34% | 100 nM -2.4% | 833.33 nM -1.92% | 10000 nM -2.8%

CC(C)Oc1ccc(Cc2ccc(NC3=NCCN3)cc2)cc1
inactive: 1 nM 0.38% | 8.33 nM 0.26% | 100 nM 2.45% | 833.33 nM 0.98% | 10000 nM -0.97%

CNC(=O)c1ccccc1Sc1ccc2c(/C=C/c3ccccn3)n[nH]c2c1 [axitinib]
inactive: 1 nM -0.21% | 8.33 nM -0.79% | 100 nM 0.55% | 833.33 nM 2.32% | 10000 nM 0.23%

Cc1ccc(NCCCc2ccccc2)c(N)c1 [NFKB-activation-inhibitor-II]
inactive: 1 nM -0.97% | 8.33 nM -0.96% | 100 nM -1.32% | 833.33 nM -1.12% | 10000 nM 2.24%

CC1/C=C/C=C/C=C/C=C/C=C/C=C/C=C/C(OC2O[C@H](C)[C@@H](O)[C@H](N)[C@@H]2O)CC(O)C(C(=O)O)C(O)CC(=O)CC(O)CC(O)CC(O)CC(=O)CCCC(=O)CC(=O)OC1C(C)CC(C)C(O)CC(=O)c1ccc(N)cc1 (stereo not given in full) [candicidin]
inactive: 1 nM -0.52% | 8.33 nM 4.78% | 100 nM 3.57% | 833.33 nM 4.79% | 10000 nM -2.56%

Cc1cnc(C(=O)NCCc2ccc(S(=O)(=O)NC(=O)NC3CCCCC3)cc2)cn1 [glipizide]
inactive: 1 nM -3.14% | 8.33 nM -1.53% | 100 nM -0.68% | 833.33 nM -1.78% | 10000 nM 0.54%

CC1(C)OC(=O)C(OCC2CC2)=C1c1ccc(S(C)(=O)=O)cc1 [firocoxib]
inactive: 1 nM -1.63% | 8.33 nM -1.5% | 100 nM 0.34% | 833.33 nM 0.04% | 10000 nM -1.02%

CCNCC(O)c1cccc(O)c1 (stereo not given) [etilefrine]
inactive: 1 nM -0.51% | 8.33 nM 2.79% | 100 nM -0.96% | 833.33 nM -0.19% | 10000 nM 1.89%

Cc1cc(O)c(-c2ccc([C@@H](C)CN)cc2)c2c1[nH]c(=O)c1sccc12
inactive: 1 nM -2.25% | 8.33 nM -1.13% | 100 nM -0.22% | 833.33 nM 3.77% | 10000 nM -23.9%

CC(C)[C@@H](C(=O)Nc1nccs1)c1ccc(Cl)cc1
inactive: 1 nM 0.5% | 8.33 nM 0.66% | 100 nM 1.05% | 833.33 nM 1.87% | 10000 nM 1.55%

CC#C[C@@H](CC(=O)O)c1ccc(OCc2cccc(-c3ccc(C(F)(F)F)cc3)c2)cc1
inactive: 1 nM -0.29% | 8.33 nM 1.42% | 100 nM -0.33% | 833.33 nM 2.32% | 10000 nM 4.27%

O=C1CCCC(=O)C1C(=O)c1ccc(C(F)(F)F)cc1[N+](=O)[O-] [nitisinone]
inactive: 1 nM 0.39% | 8.33 nM 0.93% | 100 nM -0.21% | 833.33 nM 0.01% | 10000 nM -1.34%

CNCCCC1(c2ccccc2)OC(C)(C)c2ccccc21 (stereo not given) [talopram]
inactive: 1 nM -0.51% | 8.33 nM -1.8% | 100 nM 0.91% | 833.33 nM -2.03% | 10000 nM -3.52%

N[C@@H]1CONC1=O [cycloserine-(D)]
inactive: 1 nM -2.12% | 8.33 nM -4.07% | 100 nM -2.78% | 833.33 nM -4.11% | 10000 nM -3.61%

Cc1[nH]cnc1CN1CCc2c(c3ccccc3n2C)C1=O [alosetron]
inactive: 1 nM -0.13% | 8.33 nM -3.23% | 100 nM -3.51% | 833.33 nM -1.58% | 10000 nM -2.24%

CNC(=O)ON(C(C)=O)C(=O)NC [caracemide]
inactive: 1 nM -4.06% | 8.33 nM -3.46% | 100 nM 0.29% | 833.33 nM -1.19% | 10000 nM 8.36%

CC(=O)N(OCc1ccccc1)[C@@H]1c2cc(C#N)ccc2OC(C)(C)[C@H]1O
inactive: 1 nM -4.41% | 8.33 nM -2.98% | 100 nM -6.3% | 833.33 nM 2.7% | 10000 nM 2.53%

CC(C)(O)CC(=O)O [beta-hydroxy-beta-methylbutyrate]
inactive: 1 nM 3.1% | 8.33 nM -2.04% | 100 nM -6.91% | 833.33 nM -3.9% | 10000 nM -3.42%

Cn1ncc2c(N3CCOCC3)nc(-c3cccc(O)c3)nc21
inactive: 1 nM -0.24% | 8.33 nM -1.45% | 100 nM 0.03% | 833.33 nM 1.57% | 10000 nM -0.01%

From the supplement of paper PMC13380429
